Sampled rows, rich in hits. Any-hit rate of the full collection: about 6.6%.
CSC inhib = cancer stem cell inhibition; cancer stem cell-like cells viability, luminescence; inhibition, % at 7.5 µM; hit rate 1.1% among 300,000; AID 2717; in the data active = inhibition above about 75%; tested in HMLE shEcad cells
GRIN3A LBD mod = NR3A (human) ligand-binding domain modulation; Tm shift relative to glycine control, % at 25 µM; hit rate 2.5% among 340,000; NR3A LBD differential scanning fluorimetry, Tm shift; 0% = protein alone, 100% = glycine-bound protein; AID 1259313;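 active = melting temperature shift of at least 10% of the positive control shift, at one fixed dose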
Beta apoptosis = beta cell apoptosis inhibition; INS-1E cytokine-induced death, ATP luminescence, 48 h; percent of positive-control rescue, neutral wells zero; protection from apoptosis, % (concentration not given with the values); hit rate 0.8% among 300,000;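 active = Every replicate reaches about 75%, or at least half do and their mean reaches it too, limit read from the data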;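 also: higher means more ATP so stronger rescue from cytokine killing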
Gli-Sufu block = antagonists of Gli-Sufu signaling | Sufu-KO-LIGHT fibroblasts, Gli luciferase reporter luminescence | inhibition, % at 5 µM | hit rate 0.74% among 340,000 | AID 588413;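 active = inhibition above about 55%, limit read from the data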
MPTP inh = blocks calcium-induced mitochondrial swelling; AID 602449; hit rate 1.4% among 360,000; isolated mouse mitochondria, Ca2+ swelling absorbance, 30 min; inhibition, % at 10 µM;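 active = inhibition of 50% or more, scaled per plate between neutral and stimulator controls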
Mdm2 MdmX PPI = inhibitors of human Mdm2/MdmX interaction | hit rate 3% among 330,000 | SaOS-2 split-luciferase Mdm2/MdmX complementation, luminescence | inhibition, % at 8 µM | O15151+Q00987 | AID 485346;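 active = inhibition of at least 50% at 8 µM in the primary screen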
Target sequence (O15151 whole entry, looked up): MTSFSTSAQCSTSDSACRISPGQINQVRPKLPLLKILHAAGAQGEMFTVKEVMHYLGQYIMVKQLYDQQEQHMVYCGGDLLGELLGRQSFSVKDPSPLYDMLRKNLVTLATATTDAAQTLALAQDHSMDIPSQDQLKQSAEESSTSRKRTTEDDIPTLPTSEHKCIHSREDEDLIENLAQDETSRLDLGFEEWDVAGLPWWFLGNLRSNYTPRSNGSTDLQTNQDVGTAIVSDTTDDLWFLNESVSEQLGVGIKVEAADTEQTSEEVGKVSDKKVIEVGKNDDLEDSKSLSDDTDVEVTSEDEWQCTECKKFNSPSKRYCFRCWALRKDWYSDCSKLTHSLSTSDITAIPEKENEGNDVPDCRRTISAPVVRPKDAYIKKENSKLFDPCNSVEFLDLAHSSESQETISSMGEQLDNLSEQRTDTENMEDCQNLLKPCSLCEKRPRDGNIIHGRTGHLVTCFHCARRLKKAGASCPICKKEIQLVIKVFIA
Target sequence (Q00987 whole entry, looked up): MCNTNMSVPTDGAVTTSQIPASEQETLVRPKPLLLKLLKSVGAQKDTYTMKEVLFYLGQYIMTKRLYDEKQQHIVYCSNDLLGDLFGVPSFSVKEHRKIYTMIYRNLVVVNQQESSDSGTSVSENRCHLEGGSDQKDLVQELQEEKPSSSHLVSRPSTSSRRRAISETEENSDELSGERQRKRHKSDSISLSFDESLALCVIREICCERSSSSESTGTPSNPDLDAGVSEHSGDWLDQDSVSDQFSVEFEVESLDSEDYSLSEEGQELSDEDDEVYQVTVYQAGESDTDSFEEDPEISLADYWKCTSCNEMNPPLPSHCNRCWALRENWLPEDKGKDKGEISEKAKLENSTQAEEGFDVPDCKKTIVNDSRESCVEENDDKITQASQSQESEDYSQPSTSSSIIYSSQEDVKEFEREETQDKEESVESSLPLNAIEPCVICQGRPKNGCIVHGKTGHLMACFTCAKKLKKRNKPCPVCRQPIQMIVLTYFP
Mdm2 MdmX conf = confirmation of human Mdm2/MdmX interaction inhibitors; shares compounds with Mdm2 MdmX PPI; Mdm2-MdmX binding, luminescent assay; inhibition, % at 8 µM; hit rate 55% among 10,000; AID 489028; in the data active = inhibition above about 40%
Full FLuc ctr = inhibits full-length luciferase, flagging false Mdm2/MdmX hits | SaOS-2 full-length luciferase counterscreen, luminescence | inhibition, % at 8 µM | hit rate 77% among 6,200 | shares compounds with Mdm2 MdmX PPI;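 active = mean inhibition at 8 µM reaching about 37%, which flags the compound as non-specific, limit read from the data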;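 also: p53-null SaOS-2 cells with luciferase driven by a doxycycline-inducible promoter; compound on cells about two nights before reading with doxycycline added after day one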
Of the large screens only hits and unclear results are named; the others gave an inactive call (follow-up assays come after a bar, where shown).

CCC(C)(C)c1ccc(OCCCC[n+]2cccc(C)c2C)c(C(C)(C)CC)c1	CSC inhib 135, Beta apoptosis 117, Gli-Sufu block 85, Mdm2 MdmX PPI 100 | Mdm2 MdmX conf 98 | Full FLuc ctr 53
COc1ccc(/C=C(\C#N)c2nc3ccc(C)cc3[nH]2)cc1Oc1ccc(C(F)(F)F)cc1[N+](=O)[O-]	GRIN3A LBD mod 18.0, Mdm2 MdmX PPI 83.2 | Mdm2 MdmX conf inactive
CCC1=NN(S(=O)(=O)c2ccc(C)cc2)C(O)(C(F)(F)F)C1 (centres undefined)	none
Cn1nnnc1Sc1ncnc2scc(-c3cccc4ccccc34)c12	Mdm2 MdmX PPI 97 (no result: CSC inhib) | Mdm2 MdmX conf 55 | Full FLuc ctr inactive
COc1ccc(C(=O)Nc2cccc(C(=O)N/N=C/c3ccc(OC)cc3OC)c2)cc1	none (no result: CSC inhib)
COc1ccc(N2CCN(Cc3nc4cc(Cl)ccc4c(=O)[nH]3)CC2)cc1	none
CN(C)CCNc1nc2sc3c(c2c(=O)n1CCc1ccccc1)CCCCC3	CSC inhib 105.7, Mdm2 MdmX PPI 76.4 | Mdm2 MdmX conf inactive
Cc1ccc(NC(=O)NCCCc2ccccc2)cc1	none
CCOC(=O)c1sc(=S)n(-c2ccccc2)c1C	none
O=C(NC(=S)Nc1nc(-c2ccc([N+](=O)[O-])cc2)cs1)c1ccco1	GRIN3A LBD mod 20, Mdm2 MdmX PPI 55 | Mdm2 MdmX conf inactive
O=C(C[n+]1cccc(CO)c1)Nc1nc2ccccc2s1	none
Cc1onc(-c2ccccc2Cl)c1C(=O)Nc1sc2c(c1C#N)CCC2	none
O=C(Nc1ccc(F)cc1)C1CCN(S(=O)(=O)c2cccs2)CC1	none
COc1cc(-c2ccc(Nc3ccccc3C(=O)O)c(OC)c2)ccc1Nc1ccccc1C(=O)O	GRIN3A LBD mod 38, Mdm2 MdmX PPI 81 (no result: CSC inhib, Beta apoptosis) | Mdm2 MdmX conf inactive
O=C(O)c1ccc(NC(=S)NC2CCCCC2)cc1	none (no result: CSC inhib)
Cc1cccc(NC(=O)c2nc[nH]c2C(=O)NCCCNC(=O)c2[nH]cnc2C(=O)Nc2cccc(C)c2)c1	CSC inhib 77, GRIN3A LBD mod 12, Mdm2 MdmX PPI 73 | Mdm2 MdmX conf 63 | Full FLuc ctr 43
N#C/C(=C(/O)c1ccc(Br)s1)c1nc2ccccc2[nH]1	none
COc1ccc(Cl)cc1NC(=O)CN(C)C(=O)c1sc2ccccc2c1Cl	Mdm2 MdmX PPI 54 (no result: CSC inhib) | Mdm2 MdmX conf inactive
COc1cc(NS(=O)(=O)c2ccc(Cl)cc2)c(C(=O)O)cc1OC	none
CCOC(=O)Cc1cc(-c2ccccc2)nc2ccc3ccccc3c12	none
COc1cc(-c2c(CCO)sc3ccccc23)cc(OC)c1OC	none (no result: CSC inhib, GRIN3A LBD mod, Beta apoptosis, Gli-Sufu block, Mdm2 MdmX PPI)
Cc1nc(-c2cccc(NC(=O)Cc3ccccc3)c2)cs1	none
COc1cccc(N2CCN(C(=O)c3[nH]c(C)c(C(C)=O)c3C)CC2)c1	Mdm2 MdmX PPI 53.8 | Mdm2 MdmX conf 68.2 | Full FLuc ctr 41.8
Cc1ccc(SC(C)C(=O)N2CCC(C(N)=O)CC2)cc1 (centres undefined)	none
COc1ccc(C(CCNCc2ccc(OC(C)C)cc2)c2ccccc2OC)cc1 (centres undefined)	CSC inhib 101.2, Beta apoptosis 75.8, Mdm2 MdmX PPI 87.0 | Mdm2 MdmX conf inactive | Full FLuc ctr 81.9
CCCCCc1cc(=O)oc2c(C(CCN3CCCC3)c3ccc(N(C)C)cc3)c(OC)cc(OC)c12 (centres undefined)	Mdm2 MdmX PPI 97 | Mdm2 MdmX conf inactive | Full FLuc ctr 53
O=C(CSc1nnc(-c2cccnc2)n1-c1ccccc1)Nc1ccccc1	Mdm2 MdmX PPI 50 | Mdm2 MdmX conf inactive
CCc1cccc(CC)c1NC(=S)NCCc1ccc(O)c(O)c1	none
O=C(Nc1cc(Cl)ccc1-n1cncn1)c1ccc([N+](=O)[O-])s1	Beta apoptosis 102.0, Mdm2 MdmX PPI 58.4 | Mdm2 MdmX conf inactive
Cc1[nH]nc(-c2ccc(OCc3cnn(-c4ccccc4)c3)c(C)c2O)c1Oc1ccccc1	Mdm2 MdmX PPI 56 | Mdm2 MdmX conf 51 | Full FLuc ctr 53
CCOC(=O)c1c(NC(=O)/C=C/C(=O)O)sc(C)c1-c1ccc(C(C)(C)C)cc1	CSC inhib 109.2, Beta apoptosis 79.4, Mdm2 MdmX PPI 86.9 | Mdm2 MdmX conf 79.8 | Full FLuc ctr 56.4
COc1cc(-c2nnc(NC(=O)CCS(=O)(=O)c3ccccc3)o2)cc(OC)c1OC	Mdm2 MdmX PPI 79 (no result: Beta apoptosis) | Mdm2 MdmX conf 65 | Full FLuc ctr 63
Cc1ccc(CNC(=O)c2ccc(N3CCC4(CC3)CC(c3ccccc3)=NO4)c(N)c2)cc1	Mdm2 MdmX PPI 55 | Mdm2 MdmX conf inactive
O=C(Nc1ccc(Oc2ccccc2)nc1)C1CCCCN1Cc1ccco1 (centres undefined)	Mdm2 MdmX PPI 65 | Mdm2 MdmX conf 76 | Full FLuc ctr 68
CCc1ccccc1N1CC(C(=O)N2Cc3ccccc3CC2C(N)=O)CC1=O (centres undefined)	none
O=C(N/N=C/c1c[nH]c2ccccc12)c1ccccc1Cl	none
O=C(CSc1nnc2ccccn12)Nc1ccccc1C(=O)O	none (no result: Beta apoptosis)
CCNC(=O)C1(C)CCN(C(=O)c2c(-c3ccccc3)noc2C)C1 (centres undefined)	none (no result: CSC inhib, GRIN3A LBD mod, Beta apoptosis, Gli-Sufu block, Mdm2 MdmX PPI)
COc1ccc(CNC(=O)Nc2ccc(OC)cc2)cc1	none (no result: GRIN3A LBD mod)
O=C1C=C(c2cc(F)ccc2F)C[C@@H](c2ccc(Cl)cc2)C1	none
O=C(CN1C(=O)c2ccccc2S1(=O)=O)N1CCc2ccccc2C1	Mdm2 MdmX PPI 55.0 | Mdm2 MdmX conf inactive | Full FLuc ctr 76.8
CCCCCN1C=CC(=C2C(=O)c3ccccc3C2=O)C=C1	Gli-Sufu block 59, Mdm2 MdmX PPI 78 | Mdm2 MdmX conf 83 | Full FLuc ctr inactive
COc1cc(OC)cc(-c2nnc(NC(=O)CCS(=O)(=O)c3ccc(F)cc3)o2)c1	Mdm2 MdmX PPI 59 | Mdm2 MdmX conf 55 | Full FLuc ctr 65
Cc1ccc(-c2nc(SCC(=O)Nc3cc(C)on3)c3c(=O)n(C)c(=O)n(C)c3n2)cc1	Mdm2 MdmX PPI 77 | Mdm2 MdmX conf inactive
